# Screens as filed in PubChem.
# KB-3-1 cytotox = kills parental KB-3-1 adenocarcinoma cells. KB-3-1 viability, CellTiter-Glo ATP luminescence, 72 h. 1.4% of 400,000 active. Potency, µM (titrated, usually from 46.1 µM), hits mostly cytotoxic; note: nearly all actives have a fitted effect of over 60% in size
#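 Screening of KB-3-1 cells (DMEM, 10% FBS, phenol-red free) ran from lowest to highest compound concentration; after 72 h at 37 °C viability was read luminescently and curves fitted.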
# HT1080 IDH1KD tx = HT-1080 IDH1 knockdown cell toxicity (counter line). HT-1080 IDH1 knockdown viability, ATP luminescence, 48 h. 2% of 360,000 active. Potency, µM (highest dose often 46.1 µM), inactives show at the highest dose activity, negative = toxicity, actives largely listed as cytotoxic. AID 686971;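 note: 0% = DMSO wells and -100% = cell-free medium wells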
#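 HT-1080-IDH1KD cells (IDH1 knocked down), 750/well in RPMI with 5% FBS, treated with compound 48 h at 37 degrees C. Viability by CellTiter-Glo luminescence, normalised to DMSO and no-cell wells; concentration-response curves classed.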
# KB-V1 MDR tox = kills drug-selected multidrug resistant KB-V1 cells. KB-V1 MDR cells viability, CellTiter-Glo, 72 h. 3.4% of 400,000 active. Potency, µM (titrated, usually from 46.1 µM), actives largely listed as cytotoxic. AID 1347076; note: nearly all actives have a fitted effect of over 60% in size
#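 Following 72 h at 37 degrees C with compound, KB-V1 cell viability was read by CellTiter-Glo luminescence, medium being phenol-red-free DMEM plus 10% FBS; concentration-response parameters came from normalized, curve-fitted qHTS data.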
# HT1080-NT tox = kills 2HG-producing HT-1080-NT fibrosarcoma cells; 1.6% of 360,000 active; HT-1080-NT fibrosarcoma viability, CellTiter-Glo ATP luminescence, 48 h; Potency, µM (doses to about 46.1 µM), without a hit: at the top dose activity, negative = less viability, most hits filed as cytotoxic;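 note: NT is the 2HG producing partner of a matched IDH1 knockdown line; 0% = DMSO-treated cells and -100% = media-only wells without cells; nearly all actives have a fitted effect of over 55% in size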
#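 HT-1080-NT fibrosarcoma cells (2HG-overproducing), 750 cells/well in RPMI with 5% FBS, dosed after 2 h and incubated 48 h at 37C. CellTiter-Glo luminescence normalized to DMSO and no-cell wells; concentration-response curves fitted and classed.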
# An asterisk follows results filed as active; i = inactive; u = inconclusive; x = no result given; [ ] = dose if it differs, or a comment. The list is not random: actives were taken first. Their share in the collection is about 5.7%. Calls come from the whole dose curve; as a rule, active = well fitted curve in the direction sought with a large enough effect; inconclusive = small, poorly fitted or top-dose-only effect, or another doubt; inactive = no such curve, though single readings can be large; an effect the other way counts as inactive or inconclusive. Unless noted, % is set by controls: 0 for no effect and ±100 for the full control effect; potency is the fitted concentration of half-maximal effect.
SMILES,KB-3-1 cytotox,HT1080 IDH1KD tx,KB-V1 MDR tox,HT1080-NT tox
Cc1ccccc1Nc1nc(N)c2ccccc2n1,u,16.4µM*,u,u
CC(Oc1cc(-c2ccccc2)cc2ccccc12)C(=O)N1CCOCC1 (stereo unspecified),u,-2.6%,6.51µM*,-0.6%
CCc1ccccc1NC(=O)CN1C(=O)CCc2cc(S(=O)(=O)N3CCCCC3)ccc21,i,x,i,x
COc1cc(C(=O)N2CCN(S(=O)(=O)c3ccc(F)cc3)CC2)cc(OC)c1OC,i,-2.2%,20.6µM*,8.1%
OC(COc1c(F)cc(Br)cc1F)CN1CCN(c2ccc(F)cc2)CC1 (stereo unspecified),u,-2.5%[9.24 µM],16.4µM*,-21.4%
Cc1cc(C)nc(-n2nc(C)cc2NC(=O)CN2CCCC(C)C2)n1 (stereo unspecified),i,2µM*,i,1.26µM*
COc1ccc(CNCCC(c2ccc(OC(C)C)cc2)c2ccccc2OC)cc1OC (stereo unspecified),u,18.4µM*,u,14.6µM*
Fc1ccc(CN2CCN(C(=S)NCCc3ccccc3)CC2)c(Cl)c1,u,-26.7%,20.6µM*,-19.1%
COc1ccc(NC(=O)c2ccc(CN3CCN(c4ccccc4)CC3)cc2)cc1OC,u,u,16.4µM*,u
CC(=O)c1ccc(NC(=O)C[n+]2ccc(N(C)C)cc2)cc1,u,-1.5%,u,u
C/C(=N\Nc1ccc([N+](=O)[O-])cc1)c1ccc(O)cc1,i,u,i,u
N/C(=N\OC(=O)c1ccc2ccccc2c1)c1ccccn1,i,u,u,u
CN(C)c1ccc(Nc2ncnc3ccc(Br)cc23)cc1,i,-6.4%,u,-3.9%
CCOc1ccc(S(=O)(=O)N2c3ccccc3CC2C)cc1 (stereo unspecified),1.16µM*,u,1.46µM*,3.16µM*
O=C(Nc1ccccc1)[C@@H]1CCCN1S(=O)(=O)c1ccc(Cl)cc1,u,3.3%,i,-1.1%
Fc1ccc(NC(=S)NN=Cc2ccccc2Cl)cc1,i,-18.2%,i,-22.0%
COc1ccc(CCNC(=O)CSc2ccc3ccccc3c2)cc1OC,i,2.3%,23.1µM*,0.9%
COc1ccc(CCNC(=O)CCS(=O)(=O)c2cc3c(cc2Cl)NC(=O)CO3)cc1OC,i,x,i,x
CCc1ccc(S(=O)(=O)/N=C2\C=C(Nc3ccc(C(=O)O)cc3)C(=O)c3ccccc32)cc1,u,18.4µM*,i,16.4µM*
